For 53 compounds, INHIBITION results are on record in ChEMBL document CHEMBL4513216, “Probing the Open Global Health Chemical Diversity Library for Multistage-Active Starting Points for Next-Generation Antimalarials” (ACS Infect Dis, 2020).

Hit rate of the full screen: of about 69,000 compounds, about 8,600 (12%) showed an effect of 50% or more. The list comes from a sample in which strong results are over-represented; it also holds similar structures and randomly drawn compounds.

The test system of the test is Plasmodium berghei. Nature of the test: Screen against P. berghei liver stage (PbLuc), transformed with Luciferase, at 10uM. It counts as functional, HepG2. The settings on record: tested at 10 uM.
`COCC(=O)N1CCn2c(Cn3cncn3)cnc2C1C` (stereo not drawn): the INHIBITION is listed as 36.2%.

For `CN(C)c1ccc(C(=O)Nc2cn[nH]c2)cc1`, the INHIBITION is 4.885%. With `COc1ncc(-c2ccc(O)cc2)c(OC)n1` the figure was 27.6%. With `CN(Cc1cnc(C(C)(C)C)nc1)Cc1nc2ccc(F)cc2[nH]1` the figure was -0.18%; with `CSc1nccc(N2C[C@H]3CC[C@@H](C2)N(CC2CCC2)C3=O)n1`, 22.3%. `O=C(Cc1ccsc1)N1CCOC(c2nc(-c3ncccn3)no2)C1` (stereo not drawn): the INHIBITION amounted to 21.9%. To `Cc1ncnc2c1CCN(C(=O)Cc1cccc(F)c1)CC2` belongs 36.4%; to `O=C(CCn1cncn1)N1CCCC(CO)(CCCc2ccccc2)C1` (stereo not drawn), 72.3%; to `Cn1cc(CN2CCC3(CCCN(C(=O)c4cscn4)C3)C2)cn1` (stereo not drawn), -68.5%.

In the case of `CC(C)CCN1C[C@@H]2C[C@H](C(=O)N3CCCC3)[C@H](C1)O2`, the INHIBITION is on record as 10.6%. For `Cc1ccccc1NCc1nc2n(n1)CCCCC2`, the INHIBITION was 34.2%. To `c1cncc(NCCNC2CSCCSC2)c1` belongs 57.5%; to `O[C@@H]1CN(CC2=Cc3cc(Cl)ccc3OC2)CC[C@H]1N1CCCCCC1`, 31.9%; to `CN1CC(c2ccccc2)CC2(CCN(C(=O)c3cccnn3)CC2)C1` (stereo not drawn), 81.2%. To `Cc1ncsc1CN1C[C@@H]2CC[C@H]1CN(Cc1ccccc1)C2` belongs 15.5%; to `CCc1nnc2n1CCN(Cc1cc(Cl)c3c(c1)OCCCO3)C2`, 23.6%.

Regarding `CC(Cn1cc(Br)cn1)C(=O)Nc1ccn(C)n1` (stereo not drawn), the INHIBITION worked out at 15.7%. To `Nc1ncccc1CN1CCCn2nc(CCC(=O)NC3CC3)cc2C1` belongs 46.1%. Consider `Cc1cc(C(=O)N2C[C@@H]3COC[C@]3(CN(C)C)C2)c(C)o1`, for which the INHIBITION was 25.1%. With `O=C(CN1CCCC1)N1CCCC(CNS(=O)(=O)Cc2ccccc2)C1` (stereo not drawn) the figure was 51.3%; with `Cn1ccnc1-c1ccc(NCCC2COc3ccccc3O2)nn1` (stereo not drawn), 34%; with `Cc1cc(S(=O)(=O)N2CCCc3cc(Br)ccc32)sc1C(=O)O`, 54.3%. To `CC(C)Nc1nc(O)cc(C2CC(=O)N(Cc3ccccn3)C2)n1` (stereo not drawn) belongs -23.8%; to `COCc1nn(CC2CC2)c2c1CN(Cc1ccco1)CC2`, 26%. To `COc1ccc(NC(=O)c2ccc(CN3CC[C@H](O)C3)cc2)c(OC)n1` belongs 26.7%; to `COc1ccc(Cl)cc1CC(=O)N1CCN(CCO)CC1`, 38.1%; to `COc1cccc(-c2nc(CNCCn3cccn3)cs2)c1`, 31.8%.

`CCC(=O)N1CCN(C(=O)Cn2cccn2)CC1`: the INHIBITION was determined as 27.45%. With `Fc1ccccc1C(CNc1ccncn1)N1CCCC1` (stereo not drawn), the INHIBITION is listed as 43.4%. To `Cc1cc(N2CCC(CO)(CC3CCCCO3)CC2)nc2ccccc12` (stereo not drawn) belongs 53%; to `COCCN1CCCC(CCCc2ccccn2)(C(N)=O)C1` (stereo not drawn), -58.7%; to `CS(=O)(=O)NCC1CCCCN1C(=O)c1csc(-c2ccsc2)n1` (stereo not drawn), -89.3%. With `Cc1cc(C(=O)NCc2cc(C)oc2C)no1` the figure was -13%; with `CCN(CC1CCOC1)C(=O)c1ccccc1N1CCOCC1` (stereo not drawn), 26.8%.

Turning to `CC(C)n1nc(CN2CCCC2)c2c1CN(CC1CC1)CC2`, the INHIBITION was found to be 58.3%. With `CCn1c(=O)nc(N)c2c(-c3ccc(OC)cc3)csc21` the figure was 23.9%; with `O=C(c1ccc(F)cc1)N1CC[C@H]2[C@H]1CCN2CC1CCOCC1`, 64.9%. To `CS(=O)(=O)NCC1(c2ccccc2Br)CC1` belongs 46.6%; to `CCCNC(=O)c1nn(CC)cc1Cl`, 24.2%; to `COc1cccc(Cn2cccc(C#N)c2=O)c1`, 41.4%. With `COc1c(CNCc2ccc(Cn3ccnc3)cc2)c(C)nn1C` the figure was 16.8%.

As to `Cc1ncsc1C(=O)NCc1ccc(-c2n[nH]cc2C(=O)N(C)C)cc1`, the INHIBITION was -3.05%. With `O=C(COc1ccccc1Cl)N1CCCC(n2ccnc2)C1` (stereo not drawn) the figure was 19.5%. To `CC(C(=O)N1CCN(c2ccccc2)CC1)n1cc(Br)cn1` (stereo not drawn) belongs -35.4%. For `COC(=O)c1ccc(S(=O)(=O)N2CCCn3ncnc32)s1`, the INHIBITION was 3.84%. To `CN1CCC(N2CCOC[C@H]2c2nc(-c3ccncc3)c[nH]2)CC1` belongs 35.8%; to `COCC(=O)NC1(c2cccc(C(F)(F)F)c2)CCC1`, 38.7%; to `CC(C)N(Cc1ccccn1)C(=O)CCC(=O)c1ccccc1`, 34.1%. Turning to `CC(C)c1nc(CNC2CCN(C(=O)OC(C)(C)C)CC2)cs1`, the INHIBITION was 47%. `CCN1CCOCC2(CCCN(C(=O)c3cccc(O)c3)C2)C1` (stereo not drawn): the INHIBITION is reported as 26%. To `COc1ccc(-c2cc(C3CCOC3)c(C#N)c(N)n2)cn1` (stereo not drawn) belongs 6.69%; to `CC(=O)N(Cc1noc(C)n1)C1CCN(CC(=O)N(C)C2CC2)C1` (stereo not drawn), 7.3%. To `CC1(C)CN(C(=O)c2ncc(F)cc2F)CCC1(O)CN1CCOCC1` (stereo not drawn) belongs 76.3%.
